The values below come from PubChem BioAssay.

Calls of active or inactive are those of the source.

The test system of assay [1] is Human papillomavirus type 1a protein E7 (residues 44-93). The assay can be described thus: small molecules binding HPV E7 44-93 – biochemical, small-molecule microarray, residues 44-93, 635 nm fluorescence, primary screen (AID 1108).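 Further: E7 fragment applied at 1 µg/mL in TBST for 1 h at 4 C; score combines spot fluorescence with its signal to noise ratio.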 Conditions: fluorescence 635 nm, higher = more signal.
Assay [2] can be described thus: hepatitis C replication reporter changes, two-sided – Huh7 cells, luciferase reporter, HCV replication inhibitor project, primary screen (AID 1109).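 Further: huh7 hepatoma cells harbouring a luciferase neomycin HCV replicon reporter; luciferase luminescence as measure of HCV replicon replication; test concentration not given here.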 Conditions: Huh7 HCV replicon luciferase reporter, 48 h; higher = more signal. A general note: Reporter assays use an easily measured gene product as a stand-in for the process of interest.
The target in assay [3] is Left-right determination factor 2 (Homo sapiens) (UniProt O00292). Kind of assay: small molecules binding LEFTY2 protein – biochemical, small-molecule microarray, 635 nm fluorescence scan, primary screen (AID 1110). Conditions: higher = more signal.
Left-right determination factor 2 (Homo sapiens), sequence (O00292 whole entry, looked up): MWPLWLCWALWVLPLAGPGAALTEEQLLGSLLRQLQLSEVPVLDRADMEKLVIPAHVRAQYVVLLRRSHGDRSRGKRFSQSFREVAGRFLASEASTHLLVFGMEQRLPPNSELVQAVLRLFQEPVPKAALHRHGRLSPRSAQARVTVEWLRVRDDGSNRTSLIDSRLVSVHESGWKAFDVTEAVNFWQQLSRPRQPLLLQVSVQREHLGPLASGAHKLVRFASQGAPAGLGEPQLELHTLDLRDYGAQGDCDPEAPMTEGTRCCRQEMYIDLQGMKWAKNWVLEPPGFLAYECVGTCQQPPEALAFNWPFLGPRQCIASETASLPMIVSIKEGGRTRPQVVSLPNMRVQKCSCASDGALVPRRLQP
Assay [4] has as its target Calmodulin-1 (Homo sapiens) (UniProt P0DP23). The assay can be described thus: small molecules binding calmodulin-1 with EGTA – biochemical, small-molecule microarray, Cy5-labelled CALM1, profiling panel (AID 1111).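 Further: labelled calmodulin applied in Tris saline Tween buffer holding calcium plus EGTA and DTT.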 Conditions: Cy5-CALM1 binding fluorescence, higher = more signal.
Assay [5] shares this target. Kind of assay: small molecules binding Ca-loaded calmodulin-1 – biochemical, small-molecule microarray, Cy5-labelled CALM1, plus calcium, artefact control for SMM control-protein annotation, profiling panel (AID 1112).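 Further: score merges spot fluorescence with signal to noise from triplicate slides.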 Conditions: Cy5-CALM1 binding fluorescence, higher = more signal.
Assay [6] can be described thus: probe aWnt5a binding to arrayed compounds – biochemical, biotinylated probe, 635/667 nm fluorescence, primary screen (AID 1113).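 Further: score merges 667 nm fluorescence intensity with signal-to-noise per printed feature.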 The note with it: small-molecule microarray, higher = more signal.
Assay [7] can be described thus: probe aShh binding to arrayed compounds – biochemical, biotinylated probe, 635/667 nm fluorescence, primary screen (AID 1114).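 Further: probe is biotin-labelled aShh protein from a stem cell growth factor screen; measures binding of labelled protein to compounds printed on the slide; score merges feature fluorescence at 667 nm with signal-to-noise.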 The note with it: small-molecule microarray, higher = more signal.
Assay [8] in a line: probe aNog binding to arrayed compounds – biochemical, biotinylated probe, 635/667 nm fluorescence, primary screen (AID 1115).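 Further: probe is biotinylated aNog protein used at 0.15 µg/mL for 1 h at 4 C; z-score combines 667 nm fluorescence of each spot with its signal to noise.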 Conditions: small-molecule microarray, higher = more signal.
Assay [9] concerns the target Torsin-1A-interacting protein 1 (Homo sapiens) (UniProt Q5JTV8). Kind of assay: compound microarray binding of lysate hLAP1 – cell lysate, small-molecule microarray, COS7 lysate, 635/667 nm fluorescence, primary screen (AID 1116). Conditions: 635 nm fluorescence, higher = more signal.
Assay [10] deals with Alpha-bungarotoxin (Bungarus multicinctus) (UniProt P60615). The assay can be described thus: compounds binding labelled alpha-BTX control protein – biochemical, small-molecule microarray, Alexa647 label, 635/667 nm fluorescence, artefact control for SMM control protein annotation, profiling panel (AID 1117). Conditions: alpha-BTX-A647 binding fluorescence, higher = more signal.
Alpha-bungarotoxin (Bungarus multicinctus), sequence (P60615 whole entry, looked up): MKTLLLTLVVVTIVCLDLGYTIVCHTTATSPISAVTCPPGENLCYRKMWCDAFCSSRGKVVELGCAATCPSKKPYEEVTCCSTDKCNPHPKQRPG

Assay [11] has as its target Albumin (Bos taurus) (UniProt P02769). Kind of assay: compounds binding labelled BSA control protein – biochemical, small-molecule microarray, Alexa647 label, 635/667 nm fluorescence, artefact control for SMM control protein annotation, profiling panel (AID 1118).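 Further: score merges 667 nm emission intensity and signal-to-noise per printed compound spot.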 Conditions: BSA-A647 binding, fluorescence 635 nm, higher = more signal.
Assay [12] can be described thus: probe aXIP binding to arrayed compounds – biochemical, NeuroSMM set, 635/667 nm fluorescence, primary screen (AID 1119).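 Further: probe is the protein aXip251-270 applied at 1 µg/mL to compound-printed slides; binding of probe to printed compounds measured as 667 nm fluorescence plus signal to noise.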 Conditions: small-molecule microarray, higher = more signal, called active from +8 up or from −8 down.
A short description of assay [13]: probe aNOTCH3 binding on compound microarray – biochemical, small-molecule microarray, 635/667 nm fluorescence, primary screen (AID 1120).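 Further: probe is a biotin-tagged antibody raised against NOTCH3 rather than NOTCH3 protein; score merges spot fluorescence near 667 nm with spot signal to noise.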 The note with it: higher = more signal.
A short description of assay [14]: probe aNOTCH2 binding on compound microarray – biochemical, small-molecule microarray, 635/667 nm fluorescence, primary screen (AID 1121).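 Further: score merges feature fluorescence read at 667 nm with its signal to noise.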 Conditions: higher = more signal.
The target in assay [15] is Carbonic anhydrase 2 (Homo sapiens) (UniProt P00918). The assay can be described thus: compounds binding carbonic anhydrase 2 – biochemical, small-molecule microarray, Alexa647-labelled CAII, profiling panel (AID 1122). Conditions: CAII-A647 binding fluorescence, higher = more signal.
Assay [16] in a line: COS7 lysate on small-molecule microarray, probe aHis, 635 nm (AID 1123).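 Further: z-score combines 667nm fluorescence intensity with signal-to-noise per printed compound spot.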 Conditions: COS7 cell lysate, fluorescence, higher = more signal.
The nature of assay [17]: probe aLAP1 signal on lysate-treated microarray – cell lysate, small-molecule microarray, COS7 lysate, primary screen (AID 1124).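 Further: lysate comes from COS7 cells expressing LAP1 and is applied at 0.3 µg/mL; score merges spot fluorescence near 667 nm with signal-to-noise over triplicate slides.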 Conditions: probe aLAP1, fluorescence, higher = more signal.
Assay [18] has as its system Sam68 (KHDRBS1). Kind of assay: compounds binding KHDRBS1 protein – biochemical, small-molecule microarray, 635 nm fluorescence, primary screen (AID 1125).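 Further: score merges 667 nm channel intensity with signal to noise over triplicate slides.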 The note with it: higher = more signal.
Assay [19] relates to Chordin-like protein 2 (CHRDL2). Kind of assay: compounds binding chordin-like 2 – biochemical, small-molecule microarray, 635 nm fluorescence, primary screen (AID 1126).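 Further: printed compound slides probed with Chrdl2 protein at 4 µg/mL for 1 h at 4 C; score merges 667 nm emission intensity with signal to noise over three replicate slides.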 Conditions: fluorescence 635 nm, higher = more signal.
Assay [20] deals with Concanavalin-A (Canavalia ensiformis) (UniProt P02866). Kind of assay: compounds binding concanavalin A lectin – biochemical, small-molecule microarray, Alexa647 label, 635 nm, artefact control for SMM control protein annotation, primary screen (AID 1127).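 Further: z combines 667 nm emission intensity with signal-to-noise across three replicate slides.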 The note with it: ConA-A647 binding fluorescence, higher = more signal.
Concanavalin-A (Canavalia ensiformis), sequence (P02866 whole entry, looked up): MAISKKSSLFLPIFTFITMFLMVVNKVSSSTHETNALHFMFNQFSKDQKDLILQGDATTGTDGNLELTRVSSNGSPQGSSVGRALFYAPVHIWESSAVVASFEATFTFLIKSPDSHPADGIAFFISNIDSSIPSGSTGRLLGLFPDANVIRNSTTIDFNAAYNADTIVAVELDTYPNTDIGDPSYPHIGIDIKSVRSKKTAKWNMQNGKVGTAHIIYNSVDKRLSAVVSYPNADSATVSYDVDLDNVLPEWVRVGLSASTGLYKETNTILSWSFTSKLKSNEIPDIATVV

Torsin-1A-interacting protein 1 (Homo sapiens), sequence (Q5JTV8 whole entry, looked up): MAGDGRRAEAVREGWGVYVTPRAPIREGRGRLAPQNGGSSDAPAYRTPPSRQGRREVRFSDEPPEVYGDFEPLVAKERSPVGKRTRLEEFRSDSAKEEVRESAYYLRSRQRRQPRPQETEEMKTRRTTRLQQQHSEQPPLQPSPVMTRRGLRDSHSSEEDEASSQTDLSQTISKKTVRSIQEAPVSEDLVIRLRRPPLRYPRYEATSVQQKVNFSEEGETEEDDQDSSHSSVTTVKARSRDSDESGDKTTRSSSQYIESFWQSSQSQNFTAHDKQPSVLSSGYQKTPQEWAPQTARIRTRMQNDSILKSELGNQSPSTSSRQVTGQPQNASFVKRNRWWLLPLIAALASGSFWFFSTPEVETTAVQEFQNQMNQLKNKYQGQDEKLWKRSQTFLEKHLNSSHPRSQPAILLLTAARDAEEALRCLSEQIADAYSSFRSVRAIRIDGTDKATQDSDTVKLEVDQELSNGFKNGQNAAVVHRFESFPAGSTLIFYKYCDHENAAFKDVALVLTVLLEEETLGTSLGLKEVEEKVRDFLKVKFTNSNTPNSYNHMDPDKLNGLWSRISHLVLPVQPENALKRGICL
Albumin (Bos taurus), sequence (P02769 whole entry, looked up): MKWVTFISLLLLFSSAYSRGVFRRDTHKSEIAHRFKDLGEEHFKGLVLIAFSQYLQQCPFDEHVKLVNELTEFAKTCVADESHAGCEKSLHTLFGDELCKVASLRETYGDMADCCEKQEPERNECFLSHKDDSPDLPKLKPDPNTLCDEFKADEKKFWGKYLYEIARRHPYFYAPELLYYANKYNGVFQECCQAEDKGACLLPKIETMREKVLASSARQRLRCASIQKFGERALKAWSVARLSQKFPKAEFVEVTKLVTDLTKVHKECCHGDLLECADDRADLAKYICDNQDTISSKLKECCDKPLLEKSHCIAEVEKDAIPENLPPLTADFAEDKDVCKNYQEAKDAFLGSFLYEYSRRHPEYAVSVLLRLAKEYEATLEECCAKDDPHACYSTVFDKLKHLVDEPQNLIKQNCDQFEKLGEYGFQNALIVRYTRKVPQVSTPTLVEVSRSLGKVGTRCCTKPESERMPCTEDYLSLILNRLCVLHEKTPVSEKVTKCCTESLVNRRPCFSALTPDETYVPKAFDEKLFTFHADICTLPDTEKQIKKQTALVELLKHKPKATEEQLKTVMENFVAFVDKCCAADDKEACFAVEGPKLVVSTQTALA

Turning to `Cc1ccc(S[C@]2(C(=O)O)CC(=O)N(Cc3cc(C(F)(F)F)cc(C(F)(F)F)c3)[C@@H]2c2ccc(CO)cc2I)cc1`, the composite z-score in assay [1] is -0.0997; in [3] it was -2.05; in assay [4], -0.279; in assay [5], 0.74; in assay [6], -0.0824; in assay [7] it was 0.0767. Moreover, the composite z-score is 0.181 in assay [8]; 0.598 in assay [9]; -0.206 in assay [10]; 0.372 in [11]; -0.243 in [13]; -0.154 in [14]. In addition, the composite z-score in assay [15] was 0.0858; in assay [16], 0.0199; in assay [17] it was -0.439; in assay [18], 0.456; in assay [19], -1.02; in [20], 0.226. For the same molecule, the z-score in assay [2] is -1.39. Moreover, the composite Z-score in [12] is 1.54 (inactive).

As for `CSCC[C@@H]1NC(=O)CC=C[C@@H](C)COC(=O)[C@H](CCSC)NC(=O)CC=C[C@@H](C)COC1=O`, the composite z-score in assay [1] was -0.507; in assay [3], 0.42; in assay [4] it was -1.21; in assay [5] it was -0.58; in assay [6], -0.168; in assay [7], 0.0756. Also, the composite z-score in assay [8] was -0.255; in assay [9], -0.242; in assay [10], -0.222; in assay [11] it was -0.767; in assay [13], -0.205; in [14], -0.135. The composite z-score is -0.342 in assay [15]; -0.45 in assay [16]; -0.524 in assay [17]; -0.32 in assay [18]; 1.39 in [19]; -0.796 in [20]. In [2], this molecule gave a z-score of -0.116. Further, the composite Z-score in assay [12] is 0.559 (inactive).

For `C=C(CCCC)C(=O)CC[C@@H](OC(=O)c1cccnc1)c1cccc(OCCO)c1`, the composite z-score in assay [1] is -0.0891; in assay [3], 0.0009; in assay [4], -0.708; in [5] it was -1.47; in assay [6], -0.0213; in [7], -0.0977. Further, the composite z-score in assay [8] was 0.314; in [9] it was 0.469; in assay [10], 1.76; in [11], -1.06; in assay [13], 0.0351; in [14], -0.148. In addition, the composite z-score in assay [15] is 0.15; in [16] it was 0.0383; in [17], 0.0475; in assay [18], 0.789; in assay [19] it was 0.207; in assay [20], -0.158. The same molecule showed a z-score in [2] of -3.58. Moreover, the composite Z-score in assay [12] is -0.123 (inactive).

Turning to `NC(=O)NCC#Cc1ccc2c(c1)[C@]1(C(=O)N2)[C@H](C(N)=O)[C@H]2C(=O)O[C@H](c3ccccc3)[C@H](c3ccccc3)N2[C@@H]1c1ccccc1OCCO`, the composite z-score is 1.04 in [1]; 0.375 in assay [3]; 0.425 in assay [4]; 0.356 in assay [5]; -0.124 in assay [6]; -0.0793 in assay [7]. Further, the composite z-score in assay [8] is 0.657; in assay [9] it was 0.808; in [10] it was 0.45; in assay [11] it was 0.284; in [13], 0.121; in assay [14] it was -0.0762. Further, the composite z-score in assay [15] was 0.175; in assay [16], 0.841; in assay [17], 0.519; in [18], 0.978; in assay [19] it was 0.543; in assay [20] it was 0.936. Also, in [2], the z-score was -0.771. In [12], the composite Z-score is 0.0219 (inactive).

As for `Cc1ccc(N2C(=O)c3ccccc3[C@](C)(C(=O)O)[C@@H]2c2ccc(CO)cc2)nc1`, the composite z-score in assay [1] is -2.5; in assay [3], -1.64; in [4], 0.202; in [5], 0.823; in assay [6], -0.304; in [7] it was 0.608. For the same molecule, the composite z-score in assay [8] is -0.459; in assay [9], -0.415; in assay [10], -0.666; in [11], -1.29; in [13], -0.414; in [14] it was -0.228. Further, the composite z-score in assay [15] was 0.289; in assay [16], -0.471; in assay [17], 0.067; in [18] it was -1.17; in assay [19], -1.77; in assay [20] it was -1.14. This molecule gave a z-score in assay [2] of 0.0767. The composite Z-score in assay [12] was -0.313 (inactive).

As for `COCCOC(=O)N1C(=O)[C@@]2(c3ccccc31)[C@H](C(=O)N1CCc3cc(OC)c(OC)cc3C1)[C@H]1C(=O)O[C@H](c3ccccc3)[C@H](c3ccccc3)N1[C@@H]2c1ccccc1OCCO`, the composite z-score is 0.583 in assay [1]; 0.284 in [3]; 1.25 in assay [4]; 0.868 in assay [5]; -0.124 in assay [6]; 0.319 in [7]. Further, the composite z-score in assay [8] was 0.185; in assay [9], 0.987; in assay [10], 2.42; in [11], 0.484; in assay [13], 0.0556; in assay [14] it was -0.0607. Also, the composite z-score was 0.441 in assay [15]; 1.24 in [16]; 0.0221 in assay [17]; 1.3 in assay [18]; 0.107 in [19]; 1.17 in assay [20]. This molecule had a z-score in assay [2] of -1.51. Further, the composite Z-score in assay [12] is 0.497 (inactive).
